Source: PubChem BioAssay (Tox21)
Records with an inconclusive call do not appear. A call without a number means that no potency is given here. Calls of active or inactive are those of the source. Unless noted, calls come from the whole dose curve.

Legend:
[1] = Nuclear factor erythroid 2-related factor 2/antioxidant responsive element (Nrf2/ARE) small molecule agonists: qHTS cell viability counter screen in human keratinocytes (AID 1919968; active = well fitted curve in the direction sought with a large enough effect in the repeat runs; an effect the other way counts as inactive or inconclusive; note: nearly all actives have a fitted effect of over 55% in size); settings: KeratinoSens HaCaT ARE cells viability, CellTiter-Fluor, 24 h; series mostly up to 92.4 µM
Method in brief: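 Parallel cytotoxicity read: KeratinoSens HaCaT cells, compound treatment 23 h, viability by CellTiter-Fluor fluorescence 1 h post-reagent.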

[2] = Nuclear factor erythroid 2-related factor 2/antioxidant responsive element (Nrf2/ARE) small molecule agonists: luciferase reporter gene qHTS assay in human keratinocytes (AID 1919969); settings: KeratinoSens HaCaT ARE-luciferase, luminescence, 24 h; series mostly up to 92.4 µM; note: nearly all actives have a fitted effect of over 35% in size
[3] = molecular target: Gonadotropin-releasing hormone receptor (Homo sapiens) (UniProt P30968); assay: Human gonadotropin-releasing hormone receptor (GnRHR) small molecule agonists, calcium flux assay in GnRHR-HEK293 cells (AID 1920063); settings: calcium flux fluorescence, agonist mode; series mostly up to 57.6 µM; note: nearly all actives have a fitted effect of over 35% in size
Chain of Gonadotropin-releasing hormone receptor (Homo sapiens) (P30968 whole entry, looked up): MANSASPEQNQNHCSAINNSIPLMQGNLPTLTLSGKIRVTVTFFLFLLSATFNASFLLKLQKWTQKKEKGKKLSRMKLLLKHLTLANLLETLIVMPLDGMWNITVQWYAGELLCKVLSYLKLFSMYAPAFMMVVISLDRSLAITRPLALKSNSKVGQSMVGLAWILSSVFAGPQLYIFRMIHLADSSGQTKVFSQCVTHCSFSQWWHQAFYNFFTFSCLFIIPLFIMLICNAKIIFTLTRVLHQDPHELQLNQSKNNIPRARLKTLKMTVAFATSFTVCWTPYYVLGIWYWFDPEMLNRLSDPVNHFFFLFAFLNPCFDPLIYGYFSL
Method in brief: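 Calcium flux, agonist mode, human GnRHR stably integrated in HEK293; dye 1 h at 37 C before compound; Ex/Em=480/540 kinetic read, 3 min; 15 concentrations, triplicate.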

[4] = molecular target: KiSS-1 receptor (Homo sapiens) (UniProt Q969F8); assay: Human kisspeptin (KISS1R) small molecule agonists, calcium flux assay in KISS1R-HEK293 cells (AID 1920064; active = well fitted curve in the direction sought with a large enough effect in the repeat runs; an effect the other way counts as inactive or inconclusive); settings: KISS1R-HEK293, calcium flux fluorescence, agonist; series mostly up to 76.8 µM
Chain of KiSS-1 receptor (Homo sapiens) (Q969F8 whole entry, looked up): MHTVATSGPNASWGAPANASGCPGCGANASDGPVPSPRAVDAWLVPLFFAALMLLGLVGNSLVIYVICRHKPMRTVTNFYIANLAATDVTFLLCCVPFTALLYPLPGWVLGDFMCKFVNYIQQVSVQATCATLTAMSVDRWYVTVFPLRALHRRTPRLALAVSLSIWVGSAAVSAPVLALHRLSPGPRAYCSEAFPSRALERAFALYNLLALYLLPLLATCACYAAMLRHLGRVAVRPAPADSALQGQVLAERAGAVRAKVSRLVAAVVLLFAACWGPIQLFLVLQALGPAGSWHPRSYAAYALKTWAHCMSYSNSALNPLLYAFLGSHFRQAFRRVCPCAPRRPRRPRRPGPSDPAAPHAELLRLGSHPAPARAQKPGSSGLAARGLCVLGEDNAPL
Method in brief: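 Triplicate 15-concentration series were applied to dye-loaded human KISS1R HEK293 cells, and agonist-evoked calcium fluorescence was captured for 3 min.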

[5] = G protein-coupled receptor (GPCR) small molecule agonists, calcium flux assay: HEK293 wild type cell line counter screen (AID 1920065); settings: HEK293 WT calcium flux, fluorescence, agonist mode; series mostly up to 57.6 µM
Method in brief: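 Non-specific calcium responders were flagged by adding DMSO-dissolved compounds to dye-loaded cells and reading 480/540 nm fluorescence each second for 3 min; ATP served as positive control.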

[6] = p53 small molecule agonists, cell-based qHTS assay with human liver microsomes (AID 1963577); settings: HCT-116 p53RE-bla with human liver microsomes, ratio, 16 h; series mostly up to 66 µM
Method in brief: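 p53RE-bla cells, 4,000/well, compound added after 5 h, with human liver microsomes 0.5 mg/mL and NADPH 0.5 mg/mL final; 16 h at 37 C, then LiveBLAzer 2 h RT, fluorescence.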

[7] = p53 small molecule agonists, cell-based qHTS assay with rat liver microsomes (AID 1963578); settings: HCT-116 p53RE-bla, beta-lactamase ratio, 16 h; series mostly up to 66 µM
Method in brief: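 p53RE-bla cells, 4,000/well, pre-incubated 5 h, then given compounds plus rat liver microsomes (0.5 mg/mL final) and NADPH (0.5 mg/mL final). Incubation 16 h at 37 C; beta-lactamase reporter read by LiveBLAzer fluorescence after 2 h at room temperature.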

[8] = p53 small molecule agonists, cell-based qHTS assay with human liver microsomes: qHTS cell viability counter screen (AID 1963579); settings: p53RE-bla HCT-116 viability, ATP luminescence, 16 h, HLM; series mostly up to 66 µM; note: nearly all actives have a fitted effect of over 45% in size
Method in brief: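 p53RE-bla cells, 4,000/well, dosed 5 hours after plating, with human liver microsomes (0.5 mg/mL final) plus NADPH (0.5 mg/mL final), 16 hours at 37 C. Viability read as CellTiter-Glo luminescence after 30 min at room temperature.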

[9] = p53 small molecule agonists, cell-based qHTS assay with rat liver microsomes: qHTS cell viability counter screen (AID 1963580); settings: p53RE-bla HCT-116 + rat microsomes, ATP viability, 16 h; series mostly up to 66 µM; note: nearly all actives have a fitted effect of over 45% in size
Method in brief: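 After the beta-lactamase ratio was read, CellTiter-Glo was added to the same wells and luminescence measured at 30 min; cells had been treated 16 h at 37 C with compounds, rat liver microsomes and NADPH (0.5 mg/mL final each).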

[10] = p53 small molecule agonists, cell-based qHTS assay: qHTS cell viability counter screen (AID 1963581); settings: p53RE-bla HCT-116 viability, ATP luminescence, 16 h; series mostly up to 66 µM; note: nearly all actives have a fitted effect of over 45% in size
Method in brief: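 Multiplexed with the reporter read, a CellTiter-Glo step (30 min, room temperature) gauges ATP-based viability of HCT-116 p53RE-bla cells after 16 h compound incubation at 37 C.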

[11] = p53 small molecule agonists, cell-based qHTS assay (AID 1963582; active = well fitted activation curve with a large enough effect in the signal ratio in the repeat runs, not every such curve was filed as active; the % refers to the signal ratio); settings: HCT-116 p53RE-bla reporter, beta-lactamase FRET ratio, 16 h; series mostly up to 66 µM
Method in brief: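 Beta-lactamase reporter cells (p53RE-bla) treated with compounds for 16 h at 37 C; FRET substrate, 2 h, room temperature; fluorescence intensity.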

[12] = molecular target: 5-hydroxytryptamine receptor 2A (Homo sapiens) (UniProt P28223); assay: 5-hydroxytryptamine receptor 2A (HTR2A) small molecule antagonists, cell-based qHTS assay (AID 1963586); settings: HTR2A-CHO cells, DOI-induced calcium flux, fluorescence; series mostly up to 61.5 µM; note: nearly all actives have a fitted effect of over 45% in size
Chain of 5-hydroxytryptamine receptor 2A (Homo sapiens) (P28223 whole entry, looked up): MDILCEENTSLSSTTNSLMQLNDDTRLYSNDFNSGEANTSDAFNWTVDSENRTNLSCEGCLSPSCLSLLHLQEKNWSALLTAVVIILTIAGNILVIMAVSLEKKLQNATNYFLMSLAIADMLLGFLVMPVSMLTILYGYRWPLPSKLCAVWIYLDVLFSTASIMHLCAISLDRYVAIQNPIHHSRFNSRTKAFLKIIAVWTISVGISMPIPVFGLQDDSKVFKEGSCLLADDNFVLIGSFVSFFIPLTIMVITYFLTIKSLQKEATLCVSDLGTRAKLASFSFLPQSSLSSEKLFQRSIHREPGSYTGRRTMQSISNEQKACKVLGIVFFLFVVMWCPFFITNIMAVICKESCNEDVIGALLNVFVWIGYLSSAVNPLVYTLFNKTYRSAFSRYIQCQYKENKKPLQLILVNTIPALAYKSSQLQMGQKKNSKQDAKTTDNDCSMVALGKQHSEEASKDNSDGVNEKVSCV
Method in brief: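 CHO cells stably expressing human HTR2A were plated for 18 h at 37 C, then loaded with calcium dye for 1 h. Compounds were preincubated 5 min at room temperature before DOI (4 nM solution) was added. Kinetic fluorescence was read for 3 min.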

[13] = molecular target: 5-hydroxytryptamine receptor 2A (Homo sapiens) (UniProt P28223); assay: 5-hydroxytryptamine receptor 2A (HTR2A) small molecule agonists, cell-based qHTS assay (AID 1963587); settings: HTR2A-CHO cells, calcium flux fluorescence, agonist mode; series mostly up to 76.8 µM; note: nearly all actives have a fitted effect of over 30% in size
Method in brief: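 CHO cells stably expressing human HTR2A, plated 18 h, loaded with calcium dye 1 h at 37 C. Agonist mode: compounds added and intracellular calcium fluorescence recorded kinetically for 2 min at 1 sec intervals.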

[14] = molecular target: Muscarinic acetylcholine receptor M1 (Homo sapiens) (UniProt P11229); assay: Cholinergic receptor muscarinic 1 (CHRM1) small molecule antagonists, cell-based qHTS assay (AID 1963588); settings: CHRM1-CHO antagonist mode, calcium flux fluorescence; series mostly up to 61.5 µM; note: nearly all actives have a fitted effect of over 40% in size
Chain of Muscarinic acetylcholine receptor M1 (Homo sapiens) (P11229 whole entry, looked up): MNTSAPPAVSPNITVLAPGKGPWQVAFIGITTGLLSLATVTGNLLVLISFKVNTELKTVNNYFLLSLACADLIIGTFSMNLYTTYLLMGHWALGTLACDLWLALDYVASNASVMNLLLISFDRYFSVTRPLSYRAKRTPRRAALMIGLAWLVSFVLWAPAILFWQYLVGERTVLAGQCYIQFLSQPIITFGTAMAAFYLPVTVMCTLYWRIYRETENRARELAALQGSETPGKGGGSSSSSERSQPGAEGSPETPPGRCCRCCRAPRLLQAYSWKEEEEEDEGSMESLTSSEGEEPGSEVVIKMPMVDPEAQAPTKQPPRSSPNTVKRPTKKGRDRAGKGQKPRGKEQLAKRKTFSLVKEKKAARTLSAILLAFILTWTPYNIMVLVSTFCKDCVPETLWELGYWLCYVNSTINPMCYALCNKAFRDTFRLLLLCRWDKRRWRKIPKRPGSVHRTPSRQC
Method in brief: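 Compounds were tested at 15 concentrations in three independent runs. Dye-loaded CHRM1-CHO cells were exposed 5 min at room temperature before stimulation by acetylcholine added at 50nM. Intracellular calcium was read kinetically on FDSS for 3 min.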

[15] = molecular target: Muscarinic acetylcholine receptor M1 (Homo sapiens) (UniProt P11229); assay: Cholinergic receptor muscarinic 1 (CHRM1) small molecule agonists, cell-based qHTS assay (AID 1963589); settings: CHRM1-CHO cells, agonist mode, calcium flux fluorescence; series mostly up to 76.8 µM; note: nearly all actives have a fitted effect of over 35% in size
Method in brief: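 qHTS, 15-point titration, 3 independent runs: compounds pin-transferred onto dye-loaded CHRM1-CHO cells (human M1), calcium fluorescence followed every second to detect agonism.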

[16] = cAMP Responsive Elements (CRE) small molecule agonists, cell-based qHTS assay (AID 1963590); settings: CRE-bla HEK293T, beta-lactamase FRET ratio, 3 h; series mostly up to 92.4 µM; note: potency is the fitted concentration of half-maximal effect
Method in brief: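 Quantitative HTS for CRE agonists: HEK 293T CRE-bla cells, overnight plating, 3 h compound incubation at 37 C/5% CO2, then 2 h room-temperature LiveBLAzer B/G FRET substrate loading.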

[17] = molecular target: Beta-2 adrenergic receptor (Homo sapiens) (UniProt P07550); assay: Adrenergic beta2 receptor (ADRB2) small molecule antagonists, cell-based qHTS assay (AID 1963592); settings: CHO-ADRB2 cells, isoproterenol-stimulated cAMP HTRF ratio, 0.5 h; series mostly up to 92.4 µM; note: nearly all actives have a fitted effect of over 50% in size
Chain of Beta-2 adrenergic receptor (Homo sapiens) (P07550 whole entry, looked up): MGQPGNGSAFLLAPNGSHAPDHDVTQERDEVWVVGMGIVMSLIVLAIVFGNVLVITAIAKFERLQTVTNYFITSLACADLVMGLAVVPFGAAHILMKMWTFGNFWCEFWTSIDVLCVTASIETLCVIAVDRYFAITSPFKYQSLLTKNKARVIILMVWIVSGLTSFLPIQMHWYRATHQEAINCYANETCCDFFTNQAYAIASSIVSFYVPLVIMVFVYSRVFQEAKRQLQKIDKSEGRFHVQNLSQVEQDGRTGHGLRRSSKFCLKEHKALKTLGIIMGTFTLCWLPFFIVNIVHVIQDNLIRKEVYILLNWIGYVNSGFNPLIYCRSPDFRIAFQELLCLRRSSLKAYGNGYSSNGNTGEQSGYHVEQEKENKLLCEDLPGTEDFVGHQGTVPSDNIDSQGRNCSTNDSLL
Method in brief: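 Assay format: CHO-ADRB2 cells, 18-20hr seeding at 37C/5% CO2, then compound plus 1nM isoproterenol agonist mix for 0.5hr RT. Homogeneous time-resolved fluorescence cAMP detection after 1hr, expressed as 665/615 nm ratio.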

[18] = molecular target: D(2) dopamine receptor (Homo sapiens) (UniProt P14416); assay: Dopamine D2 receptor (DRD2) small molecule agonists, cell-based qHTS assay (AID 1963594); settings: HEK293-DRD2 cAMP HTRF, agonist mode, 30 min; series mostly up to 92.4 µM; note: nearly all actives have a fitted effect of over 35% in size
Chain of D(2) dopamine receptor (Homo sapiens) (P14416 whole entry, looked up): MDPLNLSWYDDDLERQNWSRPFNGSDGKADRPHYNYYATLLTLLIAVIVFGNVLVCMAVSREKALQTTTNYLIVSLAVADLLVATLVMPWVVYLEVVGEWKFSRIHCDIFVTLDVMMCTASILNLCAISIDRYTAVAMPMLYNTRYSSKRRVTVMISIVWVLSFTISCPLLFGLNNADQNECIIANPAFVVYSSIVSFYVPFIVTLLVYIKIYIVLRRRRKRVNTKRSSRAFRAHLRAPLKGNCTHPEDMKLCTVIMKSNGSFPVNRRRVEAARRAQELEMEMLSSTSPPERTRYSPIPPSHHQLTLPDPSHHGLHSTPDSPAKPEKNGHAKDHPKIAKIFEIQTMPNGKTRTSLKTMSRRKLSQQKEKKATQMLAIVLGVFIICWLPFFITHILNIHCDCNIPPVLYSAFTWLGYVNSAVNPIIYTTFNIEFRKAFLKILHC
Method in brief: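 HEK293 cells stably expressing human DRD2, pre-treated with PDE inhibitor Ro20-1724 (0.1 mM final) and compound 10 min at room temperature, then stimulated with NKH477 (200nM […]) for 30 min. cAMP read by HTRF (665/620 nm).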

[19] = molecular target: D(2) dopamine receptor (Homo sapiens) (UniProt P14416); assay: Dopamine D2 receptor (DRD2) small molecule antagonists, cell-based qHTS assay (AID 1963595; active = well fitted inhibition curve with a large enough effect in the signal ratio in the repeat runs, with a control signal flat; the % refers to the signal ratio; note: potency is the fitted concentration of half-maximal effect); settings: HEK293-DRD2 cAMP HTRF antagonist mode; series mostly up to 92.4 µM
Method in brief: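 Stable D2 receptor HEK293 line, 24 h after seeding. Compound preincubated 10 min, then quinpirole (12 nM) with forskolin analogue NKH477 (200 nM), 30 min, room temperature. Detection by time-resolved FRET of cAMP.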

[20] = cAMP Responsive Elements (CRE) small molecule antagonists, cell-based qHTS assay (AID 1963591; active = well fitted inhibition curve with a large enough effect in the signal ratio in the repeat runs, not every such curve was filed as active; the % refers to the signal ratio); settings: CRE-bla HEK293T, beta-lactamase FRET ratio; series mostly up to 92.4 µM
Method in brief: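 Fluorescence intensity from cleaved LiveBLAzer B/G substrate (2 h, room temperature) quantified CRE-bla activity in HEK 293T cells exposed 3 h to compound with 0.25 uM final NKH477.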

Structure (SMILES)	Potency [1]	Potency [2]	Potency [3]	outcome [4]	outcome [5]	Potency [6]	Potency [7]	Potency [8]	Potency [9]	Potency [10]	Potency [11]	Potency [12]	Potency [13]	Potency [14]	Potency [15]	Potency [16]	Potency [17]	Potency [18]	Potency [19]	Potency [20]
OCCCCC(O)CO (configuration not stated)	inactive	inactive	inactive	inactive	inactive	inactive	inactive	inactive	inactive	inactive	inactive	inactive	inactive	inactive	inactive	inactive	inactive	inactive	inactive	–
NC(CO)C(=O)NNCc1ccc(O)c(O)c1O (configuration not stated)	inactive	inactive	inactive	inactive	inactive	inactive	inactive	inactive	inactive	inactive	inactive	inactive	inactive	inactive	inactive	inactive	–	–	inactive	inactive
CC(C)SCc1ccco1	inactive	inactive	inactive	inactive	inactive	inactive	inactive	inactive	inactive	inactive	inactive	inactive	inactive	inactive	inactive	inactive	inactive	inactive	inactive	–
CCOC(=O)C(O)c1ccccc1 (configuration not stated)	inactive	inactive	inactive	inactive	inactive	inactive	inactive	inactive	inactive	inactive	inactive	inactive	inactive	inactive	inactive	inactive	–	inactive	inactive	inactive
O=C(O)c1ccccc1Cl	inactive	inactive	inactive	inactive	inactive	inactive	inactive	inactive	inactive	inactive	inactive	inactive	inactive	inactive	inactive	inactive	inactive	inactive	inactive	–
Brc1c2ccccc2cc2ccccc12	inactive	inactive	inactive	inactive	inactive	inactive	inactive	inactive	inactive	inactive	inactive	inactive	inactive	inactive	inactive	inactive	–	inactive	inactive	inactive
Cc1[nH]c(=O)c(C#N)cc1-c1ccc2nccn2c1	inactive	inactive	inactive	inactive	inactive	inactive	inactive	inactive	inactive	inactive	inactive	inactive	inactive	inactive	inactive	inactive	–	inactive	inactive	inactive
Cc1ccc(C)c(N)c1	inactive	inactive	inactive	inactive	inactive	inactive	inactive	inactive	inactive	inactive	inactive	inactive	inactive	inactive	inactive	inactive	–	–	inactive	inactive
O=[N+]([O-])c1c(Cl)cc(Cl)cc1Cl	inactive	inactive	inactive	inactive	inactive	inactive	inactive	inactive	inactive	inactive	inactive	inactive	inactive	inactive	inactive	inactive	–	inactive	inactive	inactive
CNC(=O)c1cnn(-c2nc(N)c3ncn([C@@H]4O[C@H](CO)[C@@H](O)[C@H]4O)c3n2)c1	inactive	inactive	inactive	inactive	inactive	inactive	inactive	inactive	inactive	inactive	inactive	inactive	inactive	inactive	inactive	11.9 µM (active)	inactive	–	1.88 µM (active)	–
Cc1ccc2cccnc2c1	inactive	inactive	inactive	inactive	inactive	inactive	inactive	inactive	inactive	inactive	inactive	inactive	inactive	inactive	inactive	inactive	inactive	inactive	inactive	–
C=C(C)C(=O)OCC(O)CO (configuration not stated)	inactive	inactive	inactive	inactive	inactive	inactive	inactive	inactive	inactive	inactive	inactive	inactive	inactive	inactive	inactive	inactive	inactive	inactive	inactive	–
CC1(C)S[C@@H]2[C@H](NC(=O)C(c3ccccc3)S(=O)(=O)O)C(=O)N2[C@H]1C(=O)O (some centres not stated)	inactive	inactive	inactive	inactive	inactive	inactive	inactive	inactive	inactive	inactive	inactive	inactive	inactive	inactive	inactive	inactive	inactive	inactive	inactive	–
Cc1cc(=O)[nH]c(=O)[nH]1	inactive	inactive	inactive	inactive	inactive	inactive	inactive	inactive	inactive	inactive	inactive	inactive	inactive	inactive	inactive	inactive	–	inactive	–	inactive
CC(C)(C)C(=O)CC(=O)C(C)(C)C	inactive	inactive	inactive	inactive	inactive	inactive	inactive	inactive	inactive	inactive	inactive	inactive	inactive	inactive	inactive	inactive	–	inactive	inactive	inactive
N[C@H](C(=O)O)[C@@H](O)c1ccc(O)c(O)c1	inactive	inactive	inactive	inactive	inactive	inactive	inactive	inactive	inactive	inactive	inactive	inactive	inactive	inactive	inactive	inactive	inactive	–	inactive	inactive
CC1CCCO1 (configuration not stated)	inactive	inactive	inactive	inactive	inactive	inactive	inactive	inactive	inactive	inactive	inactive	inactive	inactive	inactive	inactive	inactive	inactive	–	inactive	inactive
CC(C)Nc1cccnc1N1CCN(C(=O)c2cc3cc(NS(C)(=O)=O)ccc3[nH]2)CC1	inactive	inactive	inactive	inactive	inactive	inactive	inactive	inactive	inactive	inactive	inactive	inactive	inactive	inactive	inactive	inactive	inactive	–	inactive	–
